The text below walks through data of PubChem BioAssay AID1573 (National Center for Advancing Translational Sciences (NCATS), 2009).

Results filed as inconclusive are left out. Entries that show only a call come without a potency. Calls of active or inactive are those of the source. Calls follow the shape of the dose curve; as a rule, active = well fitted inhibition curve with a large enough effect; inconclusive = small, poorly fitted or top-dose-only effect; inactive = no such curve, though single readings can be large or run the other way.

For the test, the target named is Thyroid hormone receptor beta (Homo sapiens) (UniProt P10828). Briefly: Concentration Response Confirmation Assay for Inhibitors of the Interaction of Thyroid Hormone Receptor and Steroid Receptor Coregulator 2. Conditions: TRb LBD + Texas Red SRC2 peptide, fluorescence polarization, 5 h; series mostly up to 92.2 µM. Put shortly:
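Fluorescence polarization with 0.6 uM human TRβ ligand-binding domain and 20 nM Texas Red SRC2 peptide, in Tris buffer with 1 uM T3 and 5% DMSO. Read after 5 hr at ambient temperature; data normalized to unbound and bound peptide controls, concentration-response.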
On the technique in general: In fluorescence polarisation assays a small probe gives low polarisation when free and higher when bound to something large.

Chain of Thyroid hormone receptor beta (Homo sapiens) (P10828 whole entry, looked up, the tested form may be a part): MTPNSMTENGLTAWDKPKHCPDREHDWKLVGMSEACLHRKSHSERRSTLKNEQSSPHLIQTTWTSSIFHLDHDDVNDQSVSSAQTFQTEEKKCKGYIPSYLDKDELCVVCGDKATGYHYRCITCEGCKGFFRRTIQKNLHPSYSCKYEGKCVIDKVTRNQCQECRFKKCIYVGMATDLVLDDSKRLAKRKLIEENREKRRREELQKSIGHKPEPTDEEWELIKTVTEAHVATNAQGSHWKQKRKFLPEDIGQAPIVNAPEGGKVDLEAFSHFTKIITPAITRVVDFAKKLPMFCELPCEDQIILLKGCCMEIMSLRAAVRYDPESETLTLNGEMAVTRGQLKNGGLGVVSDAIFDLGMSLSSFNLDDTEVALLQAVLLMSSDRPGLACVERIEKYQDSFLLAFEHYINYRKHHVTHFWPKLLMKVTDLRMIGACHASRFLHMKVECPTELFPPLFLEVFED

In the case of `CN1N=C(C(C)(C)C)CC1=O`, the Potency result is “inactive”.

On to `O=C(NNc1cc(N2CCOCC2)nc(N2CCOCC2)n1)c1ccc([N+](=O)[O-])cc1`, for which the Potency is 20 µM (active).
